Test results taken from PubChem BioAssay (NCATS).
“And” between values parts separate entries of the source, which are not always exact repeats. Equal entries are not always repeated. Records with an inconclusive call do not appear. A structure can be active in one record and inactive in another. The source made the active and inactive calls. Calls follow the shape of the dose curve; as a rule, active = well fitted curve in the direction sought with a large enough effect; inconclusive = small, poorly fitted or top-dose-only effect, or another doubt; inactive = no such curve, though single readings can be large; an effect the other way counts as inactive or inconclusive.

Columns and labels:
C33A = experiment: Primary qHTS to identify gynecologic anti-cancer compounds using libraries of approved drugs and bioactive compounds (AID 1345084); details: Gynecologic cancer cell panel viability, ATPlite luminescence, 48 h; series mostly up to 57.5 µM; also: nearly all actives have a fitted effect of over 55% in size
Procedure, shortened: (§1)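 Five-point cytotoxicity, 48 h drug exposure at 37 C, 5% CO2, on cells seeded 16 h beforehand. ATP content read by ATPlite luminescence.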

CAOV3 = experiment: as above; details: Gynecologic cancer cell panel viability, ATPlite luminescence, 48 h; series mostly up to 57.5 µM
Procedure, shortened: as §1

CASKI = experiment: as above; details: Gynecologic cancer cell panel viability, ATPlite luminescence, 48 h; series mostly up to 57.5 µM
Procedure, shortened: as §1

Es-2 = experiment: as above; details: Gynecologic cancer cell panel viability, ATPlite luminescence, 48 h; series mostly up to 57.5 µM
Procedure, shortened: as §1

HeLa = experiment: as above; details: Gynecologic cancer cell panel viability, ATPlite luminescence, 48 h; series mostly up to 57.5 µM
Procedure, shortened: as §1

Hek293T = experiment: as above; details: Gynecologic cancer cell panel viability, ATPlite luminescence, 48 h, control line for the selectivity index; series mostly up to 57.5 µM
Procedure, shortened: as §1

JEG-3 = experiment: as above; details: Gynecologic cancer cell panel viability, ATPlite luminescence, 48 h; series mostly up to 57.5 µM
Procedure, shortened: as §1

OV90 = experiment: as above; details: Gynecologic cancer cell panel viability, ATPlite luminescence, 48 h; series mostly up to 57.5 µM
Procedure, shortened: as §1

PA-1 = experiment: as above; details: Gynecologic cancer cell panel viability, ATPlite luminescence, 48 h; series mostly up to 57.5 µM
Procedure, shortened: as §1

SKOV3 = experiment: as above; details: Gynecologic cancer cell panel viability, ATPlite luminescence, 48 h; series mostly up to 57.5 µM
Procedure, shortened: as §1

Tov-21-G = experiment: as above; details: Gynecologic cancer cell panel viability, ATPlite luminescence, 48 h; series mostly up to 57.5 µM
Procedure, shortened: as §1

Tov112D = experiment: as above; details: Gynecologic cancer cell panel viability, ATPlite luminescence, 48 h; series mostly up to 57.5 µM
Procedure, shortened: as §1

[1] = Drug repurposing screens with cells derived from glioblastoma tumor samples (AID 1345199); details: GBM patient neurospheres viability, ATP luminescence, 48 h; also: nearly all actives have a fitted effect of over 40% in size; also: potency is read from the fitted curve at half-maximal effect
Procedure, shortened: (§2)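 Four patient lines of CD133+ GBM neurospheres were screened at several concentrations; hits were retested in those lines plus three slower-growing GBM lines, using 48-hour treatment and ATP-based viability.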

astro = experiment: as above; details: viability, ATP luminescence, 48 h; series mostly up to 45.9 µM
Procedure, shortened: as §2

[2] = at 45.9 µM (top of the series), tumour line B
[3] = at 45.9 µM (top of the series), tumour line D
[4] = at 46.1 µM (top of the series), tumour line C
% is scaled to controls: 0 for no effect and ±100 for the full control effect.

C[C@]12CCC(=O)C=C1CC[C@@H]1[C@@H]2[C@@H](O)C[C@@]2(C)[C@H]1CC[C@]2(O)C(=O)COC(=O)CCC(=O)O
inactive: Potency (C33A) | Potency (CAOV3) | Potency (CASKI) | Potency (Es-2) | Potency (HeLa) | Potency (Hek293T) | Potency (JEG-3) | Potency (OV90) | Potency (PA-1) | Potency (SKOV3) | Potency (Tov-21-G) | Potency (Tov112D) | activity, negative = cell killing [1, 2] -2.56% | activity, negative = cell killing [1, 3] -26.6% | activity, negative = cell killing [1, 4] -2.87% | Potency (astro)

C[N+]1(C)CCC(OC(=O)C(O)(c2ccccc2)C2CCCC2)C1 (stereo unspecified)
inactive: Potency (C33A) | Potency (CAOV3) | Potency (CASKI) | Potency (Es-2) | Potency (HeLa) | Potency (Hek293T) | Potency (JEG-3) | Potency (OV90) | Potency (PA-1) | Potency (SKOV3) | Potency (Tov-21-G) | Potency (Tov112D) | activity, negative = cell killing [1, 3] -7.1% | activity, negative = cell killing [1, 4] -3.15% and -15.3% | Potency (astro)
active: Potency ([1]; tumour line A) 11.2 µM

CC(=O)OCC(=O)Nc1cc(C#N)cc(NC(=O)COC(C)=O)c1Cl
inactive: Potency (C33A) | Potency (CAOV3) | Potency (CASKI) | Potency (Es-2) | Potency (HeLa) | Potency (Hek293T) | Potency (JEG-3) | Potency (OV90) | Potency (PA-1) | Potency (SKOV3) | Potency (Tov-21-G) | Potency (Tov112D) | activity, negative = cell killing [1, 2] -11% | activity, negative = cell killing [1, 3] -1.03% | activity, negative = cell killing [1, 4] -3.42% | Potency (astro)

Cc1cccc(N(C)C(=S)Oc2ccc3c(c2)CCC3)c1
inactive: Potency (C33A) | Potency (CAOV3) | Potency (CASKI) | Potency (Es-2) | Potency (HeLa) | Potency (Hek293T) | Potency (JEG-3) | Potency (OV90) | Potency (PA-1) | Potency (SKOV3) | Potency (Tov-21-G) | Potency (Tov112D) | activity, negative = cell killing [1, 2] -19.8% | Potency (astro)
active: Potency ([1]; tumour line A) 17.8 µM | Potency ([1]; tumour line D) 20 µM

O=C(O)Cc1ccccc1Oc1ccc(Cl)cc1Cl
inactive: Potency (C33A) | Potency (CAOV3) | Potency (CASKI) | Potency (Es-2) | Potency (HeLa) | Potency (Hek293T) | Potency (JEG-3) | Potency (OV90) | Potency (PA-1) | Potency (SKOV3) | Potency (Tov-21-G) | Potency (Tov112D) | activity, negative = cell killing [1, 2] -7.43% | activity, negative = cell killing [1, 3] -9.2% | activity, negative = cell killing [1, 4] 1.53% | Potency (astro)

CO[C@]1(NC(=O)CSC(F)F)C(=O)N2C(C(=O)O)=C(CSc3nnnn3CCO)CO[C@H]21
inactive: Potency (C33A) | Potency (CAOV3) | Potency (CASKI) | Potency (Es-2) | Potency (HeLa) | Potency (Hek293T) | Potency (JEG-3) | Potency (OV90) | Potency (PA-1) | Potency (SKOV3) | Potency (Tov-21-G) | Potency (Tov112D) | activity, negative = cell killing [1, 2] 4.83% | activity, negative = cell killing [1, 3] -21.2% | activity, negative = cell killing [1, 4] -14% | Potency (astro)
